Assay outcomes as filed in PubChem.
FBPA Giardia inh = inhibitors of Giardia lamblia fructose-1,6-bisphosphate aldolase. A8B2U2. purified Giardia FBPA. Potency, µM (series often up to 59.6 µM), for the others: at the top dose activity, negative = inhibition, usual class: inhibitors. actives 0.71% (n = 290,000). AID 2451; further: potency means the concentration at half of the fitted maximal effect; on the % scale 0 is the no-effect control and ±100 the full control effect; nearly all actives have a fitted effect of over 55% in size
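Giardia FBPA (40 nM reagent) was preincubated 10 min at RT with compound (up to 57.5 uM final), then substrate plus GAPDH/TPI/NAD/arsenate coupling system with diaphorase/resazurin was added; resorufin fluorescence (525/598 nm) was read after 20 min.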
Shiga toxin inh = inhibitors of Shiga toxin in Vero cells; Vero cells, Shiga toxin protein synthesis inhibition reporter; actives 9.2% (n = 290,000); inhibition, % at 38.7 µM; AID 2315; in the data active means inhibition mostly above about 28%, no sharp cut-off; inactive means mostly below about 43%; further: 0% is about no effect
TbPYK inhibitor = T. brucei pyruvate kinase inhibition; Q57TT1; TbPYK enzyme, Kinase-Glo Plus ATP luminescence, 45 min; Potency, µM (top dose mostly 76.8 µM), for inactives: top-dose activity, negative = inhibition, actives largely listed as inhibitors; actives 0.12% (n = 410,000); further: potency means the concentration at half of the fitted maximal effect; on the % scale 0 is the no-effect control and ±100 the full control effect; nearly all actives have a fitted effect of over 50% in size
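Quantitative HTS: titrated library compounds versus trypanosomal pyruvate kinase in TEA buffer (pH 7.2) containing KCl, MgCl2, BSA and Tween-20. Reactions were initiated with ADP, 130 uM final. Kinase-Glo Plus luminescence was read after 45 min at RT.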
CHX counter = counter-screen for Shiga toxin inhibitors: cycloheximide protein synthesis inhibition. cell reporter, cycloheximide protein synthesis inhibition counterscreen. max response, %. actives 12% (n = 300,000). AID 2314; in the data active means max response mostly above about 13%, no sharp cut-off; inactive means mostly below about 14%; further: read at 38.3 µM for the half of the compounds with a filed dose; 0% is about no effect
LmPK inh = blocks Leishmania mexicana pyruvate kinase activity; Potency, µM (series often up to 57.5 µM), inactives show at the highest dose activity change, negative = inhibition, hits mostly inhibitors; purified LmPK, Kinase-Glo ATP luminescence, 1 h; actives 0.37% (n = 290,000); further: potency means the concentration at half of the fitted maximal effect; on the % scale 0 is the no-effect control and ±100 the full control effect
Target sequence (Q27686 whole entry, looked up): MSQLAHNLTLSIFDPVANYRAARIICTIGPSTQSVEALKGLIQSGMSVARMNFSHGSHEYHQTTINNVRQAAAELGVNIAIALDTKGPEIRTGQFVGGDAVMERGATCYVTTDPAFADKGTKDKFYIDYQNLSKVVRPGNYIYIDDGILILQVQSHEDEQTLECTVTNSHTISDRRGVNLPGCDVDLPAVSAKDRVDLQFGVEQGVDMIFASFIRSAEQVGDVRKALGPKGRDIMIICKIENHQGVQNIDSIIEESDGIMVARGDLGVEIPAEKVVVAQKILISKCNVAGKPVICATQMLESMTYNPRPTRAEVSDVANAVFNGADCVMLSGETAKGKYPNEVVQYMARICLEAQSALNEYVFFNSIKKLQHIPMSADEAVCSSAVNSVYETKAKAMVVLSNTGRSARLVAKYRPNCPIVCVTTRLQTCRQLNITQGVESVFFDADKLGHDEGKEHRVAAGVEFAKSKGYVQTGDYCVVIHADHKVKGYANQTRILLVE
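0.1 nM LmPK, 0.5 mM PEP, 0.1 mM ADP; 50 mM imidazole pH 7.2, 7 mM MgCl2, 50 mM KCl; 1 h RT. Kinase-Glo luminescence readout, normalized to no-enzyme (full inhibition) and uninhibited wells.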
RE007 growth inh = less growth of the S. pombe RE007 Vpr strain; S. pombe RE007 Vpr strain, BacTiter-Glo ATP luminescence, 24 h; Potency, µM (top dose mostly 92.2 µM), for inactives: top-dose activity change, negative = less growth, actives largely listed as inhibitors; actives 0.21% (n = 360,000); active means well fitted falling curve with a large enough effect; inconclusive means small, poorly fitted or top-dose-only effect; inactive means no such curve, though single readings can be large or run the other way; further: potency means the concentration at half of the fitted maximal effect; on the % scale 0 is the no-effect control and ±100 the full control effect; nearly all actives have a fitted effect of over 50% in size
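Fission yeast strain RE007, carrying one chromosomally integrated HIV-1 vpr copy, was seeded at OD 0.01 in PMG+AL medium with 23 nL pinned compound. After 24 h at 30 °C and 99% humidity, viability was read by BacTiter-Glo luminescence.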
Starred values were filed as active, the others as inactive; ? = inconclusive; · = no result given; ! = not active in a repeat; [ ] = remark or other dose. Many of the other results were omitted from the sample, so hits are more common in it than they were. Unless noted, the call rests on the fitted dose curve; in most records, active means well fitted curve in the direction sought with a large enough effect; inconclusive means small, poorly fitted or top-dose-only effect, or another doubt; inactive means no such curve, though single readings can be large; an effect the other way counts as inactive or inconclusive.

SMILES	FBPA Giardia inh	Shiga toxin inh	TbPYK inhibitor	CHX counter	LmPK inh	RE007 growth inh
CCCOc1ccc(/C=N/Nc2ccc(C(=O)O)cc2)c(OCCC)c1	18%	121*	-11%	38*	2%	10%
COc1ccccc1CNC(=O)C(=O)NCC(c1cccnc1)N1CCN(c2ccc(F)cc2)CC1 (stereo not given)	·	·	-10%	·	·	·
O=C(CS(=O)(=O)c1ccccc1)N1CCc2ccccc21	-3%	74*	3%	40*	-29%	-8%
Cc1ccc(-n2c(Cc3ccccc3)n[nH]c2=S)c(C)c1	0%	-5	10µM*	-1	-12%	-23%
O=C1CC(c2ccccc2)=Nc2ccccc2N1	2%	13	-3%	10	-3%	1%
O=C(Nc1cccc(Cl)c1)c1cnccn1	0%	·	-4%	16*	8%	-6%
COc1cccc(/C=C/C(=O)NCC2CCCCC2)c1	·	·	4%	·	·	-7%
CN(C(=O)c1cc(COc2ccc(F)c(F)c2)on1)C1CCOC1 (stereo not given)	·	33	-4%	31*	1%	6%
O=C(Cc1cccs1)NCc1cccc(Br)c1	?	66*	9%	29*	2%	7%
O=C1c2ccccc2NC2(CCCC2)N1N=C1CCCC1	0%	74*	-7%	29*	1%	-9%
CC(=O)Nc1ccccc1C(=O)C(=O)Nc1ccc(F)c(Cl)c1	-7%	45	4%	20*	0%	-8%
Cc1n[nH]c(C)c1CN(C)C(=O)c1cc(COc2ccc(F)c(F)c2)on1	1%	11	-9%	10	9%	-4%
COc1ccc(NC(=O)c2cccs2)cc1	-5%	78*	8%	41*	?	-20%
O=[N+]([O-])c1ccc(C2=NN(c3ccccc3)C(c3ccco3)C2)cc1 (stereo not given)	-17%	60*	-24%	34*	-4%	6%
O=C(Cc1nc(=O)c2ccccc2s1)Nc1ccccc1	7%	67*	-3%	59*	-1%	6%
Cc1ccc2c(CNCc3ccc(C)o3)c(C(=O)O)n(Cc3ccccc3C)c2c1	·	·	1%	·	·	·
CCOC(=O)c1ccc(NC(=O)c2ccc[n+]([O-])c2)cc1	-1%	-9	2%	-6	-5%	1%
CN1CCN(c2ccc(NC(=O)c3ccc(C(F)(F)F)cc3)cn2)CC1	-1%	-4	-6%	13	-3%	0%
Cc1cc(C=C2C(=O)NC(=O)NC2=O)c(C)n1-c1cccnc1	1%	-6	-9%	-5	-7%	-19%
Cc1ccc(OCC(=O)c2ccc(Cl)s2)c([N+](=O)[O-])n1	?	43	3%	27	2%	-19%
CSc1ncc(C(=O)Nc2c(C)cccc2C)c(-c2ccccc2)n1	·	·	3%	·	·	·
Cc1ccc2oc(Nc3nc(-c4ccccc4)cc(=O)[nH]3)nc2c1	0%	3	2%	11	0%	1%
COc1ccccc1CNC(=O)C1(NC(=O)Nc2ccc(C)cc2)CCCCC1	-3%	-6	-1%	-2	5%	-4%
CN(Cc1ccccc1)S(=O)(=O)c1ccc(Cl)c(C(=O)OCC(N)=O)c1	7%	37*	0%	20*	1%	-4%
O=C(CC1Sc2ncnn2C1=O)Nc1ccc(Cl)cc1 (stereo not given)	?	-1	-4%	0	4%	-10%
SMILES	FBPA Giardia inh	Shiga toxin inh	TbPYK inhibitor	CHX counter	LmPK inh	RE007 growth inh
COc1ccc2c(=O)c(-c3ccc(OC)c(OC)c3)coc2c1	3%	54*	7%	25*	1%	14%
Cc1ccc(NC(=O)CSc2nc(-c3ccco3)cc(C(F)(F)F)n2)cc1	·	·	8%	·	·	·
O=C(Nc1nc2c(F)cccc2s1)c1ccc([N+](=O)[O-])o1	-15%	9	7%	11*	-5%	-11%
CCOc1ccc(S(=O)(=O)Nc2ccc3c(c2)N(C(C)=O)CCC3)cc1	·	·	5%	·	·	·
Nc1ccc(C(=O)Nc2nc3ccccc3s2)cc1	-3%	42*	-1%	41*	-29%	-27%
COc1cccc(C(=O)/C=C/Nc2cccc(O)c2)c1	-10%	-10	?	-1	14µM*	-12%
CCCn1ccc2c(OCC(=O)Nc3ccc(OC)c(OC)c3)cccc2c1=O	·	·	1%	·	·	·
O=C(N/N=C/c1cccnc1)c1cc(-c2ccccc2)nc2ccccc12	-3%	-3	0%	-2	1%	9%
CCOC(=O)CC(=O)CSc1ccc2nnc(-c3ccc(F)cc3)n2n1	9%	8	1%	-5	3%	-5%
O=C(CC1SC(=O)N(c2ccccc2)C1=O)Nc1ccc(Br)cc1 (stereo not given)	-10%	51*	-4%	24*	-6%	-19%
Cc1ccc(-c2cc(=O)c3ccccc3[nH]2)cc1	4%[136 µM]	112*	1%	29*	5%	-19%
Cc1cc(CN2CCCCC2C(=O)Nc2ccc(Oc3cccnc3)cc2)oc1C (stereo not given)	·	43*	3%	21*	-3%	-17%
O=C(Nc1ccc(S(=O)(=O)N2CCCC2)cc1)c1cnccn1	4%	9	-1%	2	-1%	5%
COc1ccc(N2CCN(C(CNC(=O)C(=O)NCc3ccc(F)cc3)c3cccnc3)CC2)cc1 (stereo not given)	·	·	0%	·	·	·
CCCCn1c(SCc2nc3ccccc3s2)nc2ccccc2c1=O	1%	-10	2%	-3	-1%	4%
CC(C)Cn1c(-c2ccc(Br)o2)n[nH]c1=S	8%	-5	4µM*	-2	?	-2%
COC(=O)c1ccc(/C=C2\Oc3ccccc3NC2=O)cc1	10%	29	0%	15*	0%	-4%
CCOC(=O)c1ccc(OC(=O)c2cn(-c3cccc(OC)c3)c(=O)c3ccccc23)cc1	·	·	1%	·	·	·
CC(=O)Nc1ccc(-c2csc(NC(=O)CCCc3cccs3)n2)cc1	-17%	28	1%	9	-1%	20%
Cc1ccc(C(=O)OCn2ncc(Cl)c(Cl)c2=O)cc1	6%	-30	14%	-11	6%	50µM*
COc1ccc(Cl)cc1NC(=O)CN(C)C1CCS(=O)(=O)C1 (stereo not given)	·	·	0%	·	·	7%
Cc1ccc(NC(=O)CN(C)C(=O)Nc2ccc(C)cc2)cc1	13%	69*	1%	22*	-1%	-15%
N#Cc1nc(-c2ccccc2F)oc1NCc1ccccc1	-2%	26	2%	18*	8%	6%
COc1ccccc1C(=O)Nc1ccc(-c2nnn(CC(=O)N3CCN(C(=O)c4ccco4)CC3)n2)cc1	14%	29	1%	28*	4%	3%
C=CCN=C(NC#N)SCC(=O)c1cccc(OC)c1	?	63*	-3%	61*	-1%	6%
SMILES	FBPA Giardia inh	Shiga toxin inh	TbPYK inhibitor	CHX counter	LmPK inh	RE007 growth inh
Cc1ccc(-c2cc3c(n2-c2ccccc2F)CC(C)(C)CC3=O)cc1	·	·	-1%	·	·	·
COc1ccc(Cn2c(C(=O)O)c(CNCc3ccccc3F)c3ccc(OC)cc32)cc1	·	·	-5%	·	·	·
c1ncc(CCCC2CCNCC2)[nH]1	-19%	2	·	-5	·	·
C=C(C)[C@H]1CN[C@H](C(=O)O)[C@H]1CC(=O)O	0%	47*!	-2%	-5	·	10%[18.4 µM]
Cc1cc(OCc2cc(C(=O)N3CCN(C)C(=O)[C@@H]3C)no2)cc(C)c1Cl	·	9	-1%	9	3%	0%
Cc1cccc(C(=O)NNC(=O)c2ccc(Cl)cc2)c1O	?	79*	5%	30*	3%	-6%
NC(=O)CC1C(=O)N(c2ccccc2)C(=S)N1NC(=O)c1ccccc1 (stereo not given)	?	32	-1%	27*	-8%	5%
